# Screens (PubChem BioAssay)
# Sampled rows, rich in hits. Any-hit rate of the full collection: about 2.9%.
# CF NFkB inh: blocks PAF-induced NF-kB reporter in cystic fibrosis cells | inhibition, % at 5 µM | KKLEB NF-kB-GFP reporter, GFP fluorescence overnight | actives 0.86% (n = 360,000) | AID 588850;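 active = at least 50% inhibition at 5 µM, scaled per plate between neutral and stimulator controls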;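 note: PAF is a Pseudomonas aeruginosa culture filtrate used as stimulus; plate controls were PAF-stimulated DMSO wells for no effect and unstimulated DMSO wells for full effect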
# Peg3 prom inh: Peg3 promoter activity inhibition; HeLa PEG-Prom luciferase reporter, luminescence, overnight; inhibition, % at 20 µM; actives 1.7% (n = 360,000);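 active = inhibition of at least 50% at 20 µM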
# EBV LMP1 NFkB: Epstein-Barr LMP1 NF-kappaB reporter inhibition; actives 0.69% (n = 350,000); LMP1-induced NF-kappaB luciferase reporter cells, luminescence; inhibition, % at 12.5 µM; in the data active = inhibition above about 41%;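 note: 0% = neutral control wells and 100% = reference inhibitor control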
# Shn3 inh set2: reduces Shn3 3'UTR luciferase signal in osteoblasts. AID 588674. inhibition, % at 12.5 µM. Clone20 osteoblast Shn3 3'UTR firefly luciferase, 24 h. actives 0.52% (n = 360,000);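 active = mean inhibition of at least 75% with every replicate also reaching 75%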;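 note: 0% = median of neutral control wells and 100% = pilot-screen positive control compound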
# KKLEB tox: counter-screen for CF NF-kB inhibitors: cytotoxicity. KKLEB CF airway cells viability, ATPlite luminescence, overnight; hits give low values; cells stimulated with P. aeruginosa culture filtrate. activity change (cytotoxicity), % at 5 µM. actives 0.36% (n = 360,000). AID 602141;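 active = corrected activity change at or below -50% at 5 µM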
# TRPM1 prom inh: MITF TRPM1 promoter inhibition in SK-MEL-5 cells. SK-MEL-5 TRPM1 promoter luciferase, 24 h. inhibition, % at 12.5 µM. actives 0.83% (n = 330,000);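 active = mean inhibition across replicates of 60% or more, whatever share of single replicates reaches that level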
# CF NFkB inh conf: CF NF-kB inhibition confirmation, single concentration; shares compounds with CF NFkB inh; KKLEB CF airway cells, PAF-induced NF-kB-GFP fluorescence, overnight; inhibition, % at 5 µM; actives 64% (n = 1,300); AID 602472; in the data active = inhibition above about 40%;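 note: stimulus PAF is a Pseudomonas aeruginosa filtrate and not platelet activating factor; plate controls were DMSO wells with stimulus for no effect and unstimulated DMSO wells for full effect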
# Active calls of the source: *; i = inactive; x = not tested or not shown; ! = a repeat was not active.
SMILES,CF NFkB inh,Peg3 prom inh,EBV LMP1 NFkB,Shn3 inh set2,KKLEB tox,TRPM1 prom inh,CF NFkB inh conf
CN(C(=O)COC(=O)c1nc(Cl)c(Cl)c(Cl)c1Cl)C1CCS(=O)(=O)C1 (centres undefined),78.9*,107.1*,-136.8,64.7,-45.6,94.4*,-15.6
C=C1C(=O)[C@]23C[C@H]1CCC2[C@]1(C)C(=O)CC[C@@](C)(C(=O)O)C1C[C@@H]3O (some centres undefined),70.7*,61.1*,x,64.5,-13.2,x,85.8*
Cc1ccc(C(=O)Nc2cccc(C(F)(F)F)c2)cc1NC(=O)c1nccnc1N,59.2*!,9.8,-19.5,-9.7,-44.5,-2.4,78.1*
CCOC(=O)c1ccc2c(c1)nc(SC/C(O)=C(\C#N)c1nc3ccccc3[nH]1)n2CC,66.3*,5.8,-2.4,2.4,-38.5,18.3,59.0*
Clc1cccc(Nc2ncnc3ccc(Br)cc23)c1,69.3*,10.2,-0.2,22.7,-41.0,15.0,58.5*
COc1ccccc1-c1cc(NC=O)c2ncc(-c3cccc(C(F)(F)F)c3)n2c1,26.1,21.8,x,40.8,-5.8,x,x
Cc1ccc(C(=O)Nc2cccc(C(F)(F)F)c2)cc1NC(=O)c1cnnc2ccccc12,53.1*,16.6,20.3,1.0,-24.7,25.3,51.6*
Cc1ccc(C(=O)c2cnc3ccccc3c2-c2ccccc2)cc1,70.4*,18.6,13.3,24.8,-17.1,-7.8,37.7
CC(C)[C@H](NC(=O)c1ccccc1F)C(=O)OCC(=O)NC1CC1,-8.6,10.0,-5.7,13.5,2.4,1.1,x
Cc1cc2nc(-c3ccccc3Br)n(/C=C(\c3ccccc3)n3c(=O)[nH]c4ccccc43)c2cc1C,-48.4,-21.6,x,10.6,9.0,x,x
O=C(c1ccc(O)c(Br)c1)c1cc(Br)ccc1O,65.9*,35.6,-2.8,-7.2,8.3,9.4,60.9*
C#CC[N+](C)(C)CCCCCCCC,36.8,24.7,0.7,11.8,-16.4,-8.6,x
Cc1ccc(CNc2ncnc(N)c2[N+](=O)[O-])cc1,63.0*,-76.9,13.5,-3.7,-9.6,-25.0,65.5*
CCC1Nc2ncnc(N3CCCCC3)c2N(Cc2ccc(C)cc2)C1=O (centres undefined),71.4*!,6.9,0.5,4.3,-10.2,-3.8,17.3
CC(C)(C)S(=O)N1Cc2cc(C(=O)NCC(F)(F)F)nc(-c3cccc(-c4cccc(F)c4)c3)c2[C@@H]1CCO (some centres undefined),78.0*,69.3*,x,25.2,-10.4,x,64.8*
Cc1cc(C)cc(C(O)c2ncc(-c3cccc(C(F)(F)F)c3)[nH]2)c1 (centres undefined),20.5,22.3,x,5.9,-6.4,x,x
CCN1CCN(Cc2ccc(NC(=O)c3ccc(C)c(NC(=O)c4ccno4)c3)cc2C(F)(F)F)CC1,56.1*,17.5,47.5*,17.9,-3.9,-6.4,69.3*
Cc1ccc(NC(=O)CSc2nc3ccc(Nc4nc(N5CCOCC5)nc(N5CCOCC5)n4)cc3s2)cc1,49.7,5.6,-3.4,69.8,-41.8,46.2,x
O=C(C(=Cc1ccc(F)cc1)c1ccccc1)c1ccc(O)cc1,-19.2,18.0,20.0,23.3,-0.7,-1.5,x
COC(CN(C(=O)CCl)C(C(=O)NC1CCCCC1)c1ccccc1C)OC (centres undefined),54.5*,64.5*,4.9,1.9,-40.6,27.4,-6.1
COc1cc(NC(=O)Nc2nc(C(N)C(C)C)cs2)cc(OC)c1OC (centres undefined),-18.8,-12.1,x,-8.2,-5.5,x,x
O=C(O)/C=C/c1ccc2c(-c3ccccc3)onc2c1,59.0*,29.4,-40.3,-33.7,-15.6,-0.9,73.9*
COc1cccc(-c2ccc3ncnc(NCc4cc(C)cs4)c3c2)c1,71.4*,24.2,32.8,-4.8,3.8,-1.2,78.0*
CCCCn1c(N)c(-c2nc3ccccc3s2)c2c([N+](=O)[O-])nn(C)c(=O)c21,48.7,16.5,-9.1,3.7,-32.7,16.1,x
Nc1ccc2nc(-c3ccccc3)c(-c3ccccc3)nc2c1,66.7*,8.3,-23.1,-6.8,-16.4,11.7,5.1
COc1ccc(NC(=O)C2(C)CCCN(C(C)=O)C2)cc1F (centres undefined),-19.0,-6.9,x,-0.1,-2.2,x,x
COc1cc2c(c(OC)c1OC)C(=O)CO2,6.5,8.9,4.1,-0.9,-18.1,4.9,x
